From PubChem BioAssay
The list is not random: actives were taken first. Their share in the collection is about 6.2%.
KB-3-1 tox: kills parental KB-3-1 adenocarcinoma cells; KB-3-1 viability, CellTiter-Glo ATP luminescence, 72 h; Potency, µM (doses to about 46.1 µM), actives largely listed as cytotoxic; 400,000 compounds, 1.4% hits; AID 1347075; note: % is set by controls: 0 for no effect and ±100 for the full control effect; nearly all actives have a fitted effect of over 60% in size
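Luminescent ATP read-out (CellTiter-Glo) measures survival of drug-naive KB-3-1 cells after 72 h compound exposure at 37 °C. Titration series was screened from lowest to highest concentration, with DMSO vehicle plates as background controls.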
ATXN2 expr inh: inhibitors of ATXN2 expression; HEK-293 ATXN2-luciferase reporter, luminescence, 24 h; Potency, µM (highest dose often 57 µM), for inactives: at the top dose activity change, negative = inhibition, hits mostly inhibitors; 360,000 compounds, 0.72% hits; AID 1745845; note: % is set by controls: 0 for no effect and ±100 for the full control effect; nearly all actives have a fitted effect of over 55% in size
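qHTS (up to 57 uM final) was run with 24 h compound exposure of reporter cells at 37 °C. Each well was multiplexed: SteadyGlo luminescence measured ATXN2-luciferase expression after a fluorogenic Gly-Phe-AFC viability readout (25 uM final).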
HT1080 IDH1KD tx: HT-1080 IDH1 knockdown cell toxicity (counter line) | HT-1080 IDH1 knockdown viability, ATP luminescence, 48 h | Potency, µM (highest dose often 46.1 µM), without a hit: at the top dose activity, negative = toxicity, hits mostly cytotoxic | 360,000 compounds, 2% hits;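 note: 0% = DMSO wells and -100% = cell-free medium wells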
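Luminescent ATP read-out (CellTiter-Glo, 10 min at room temperature) after 48 h compound exposure at 37 °C gave viability of IDH1-knockdown HT-1080 cells. Activity was normalised to DMSO and cell-free wells, then fitted as concentration-response curves.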
ATXN viability: viability counter-screen for ATXN expression inhibitors; S2 cells (HEK-293 line with an ATXN2-luciferase reporter) viability, CellTiter-Fluor protease fluorescence, 24 h; Potency, µM (titrated, usually from 56.7 µM), actives largely listed as cytotoxic; 400,000 compounds, 0.49% hits; AID 651635; note: nearly all actives have a fitted effect of over 40% in size
HT1080-NT tox: kills 2HG-producing HT-1080-NT fibrosarcoma cells; Potency, µM (highest dose often 46.1 µM), for the others: at the highest dose activity, negative = less viability, hits mostly cytotoxic; HT-1080-NT fibrosarcoma viability, CellTiter-Glo ATP luminescence, 48 h; 360,000 compounds, 1.6% hits;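 note: NT is the 2HG producing partner of a matched IDH1 knockdown line; 0% = DMSO-treated cells and -100% = media-only wells without cells; nearly all actives have a fitted effect of over 55% in size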
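Viability by CellTiter-Glo luminescence after 48 h compound exposure at 37C of HT-1080-NT cells (750/well, RPMI, 5% FBS). % activity scaled between DMSO wells and medium-only wells, then curve-fitted and categorized by curve class.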
KB-V1 MDR tox: kills drug-selected multidrug resistant KB-V1 cells. AID 1347076. KB-V1 MDR cells viability, CellTiter-Glo, 72 h. 400,000 compounds, 3.4% hits. Potency, µM (highest dose often 46.1 µM), hits mostly cytotoxic; note: % is set by controls: 0 for no effect and ±100 for the full control effect; nearly all actives have a fitted effect of over 60% in size
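Cells of the MDR subline KB-V1 are plated, dosed with compound at multiple concentrations, and incubated 72 h at 37 degrees C; CellTiter-Glo is then added and luminescence read after 10 min.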
The depositor's hits bear a star; ! = a repeat was not active. Calls come from the whole dose curve; as a rule, active = well fitted curve in the direction sought with a large enough effect; inconclusive = small, poorly fitted or top-dose-only effect, or another doubt; inactive = no such curve, though single readings can be large; an effect the other way counts as inactive or inconclusive. Potency is the fitted concentration of half-maximal effect.

How did Cc1ccc(O)c(NC(=S)NC(=O)/C=C/c2ccco2)c1 do in these assays?
KB-3-1 tox: 10.3µM*; ATXN2 expr inh: 35.9%; HT1080 IDH1KD tx: -22.3%; ATXN viability: inactive; HT1080-NT tox: -26.4%; KB-V1 MDR tox: inconclusive

How did CC[C@@H](C)[C@H](N)C(=O)NC[C@H]1O[C@@H](n2cnc3c(N)ncnc32)[C@H](O)[C@@H]1O do in these assays?
KB-3-1 tox: inactive; ATXN2 expr inh: -0.8%; HT1080 IDH1KD tx: 1.0%; ATXN viability: inactive; HT1080-NT tox: -2.0%; KB-V1 MDR tox: inconclusive

Results for CCCCNC(=O)c1nc(-c2cc3ccccc3[nH]2)oc1-c1ccccc1 ?
KB-3-1 tox: inactive; HT1080 IDH1KD tx: -8.8%; HT1080-NT tox: -15.6%; KB-V1 MDR tox: 8.2µM*

What do the screens show for `Cc1cccc(Cn2c(COc3ccccc3)nc3ccccc32)c1`?
KB-3-1 tox: inactive; ATXN2 expr inh: 0.2%; ATXN viability: inconclusive; KB-V1 MDR tox: inconclusive

What do the screens show for `CCC(C)[C@H](NC(=O)NCc1ccc(Cl)cc1)C(=O)OC` (stereo not given in full)?
KB-3-1 tox: inactive; ATXN2 expr inh: -3.0%; HT1080 IDH1KD tx: 0.1%; ATXN viability: inactive; HT1080-NT tox: -4.8%; KB-V1 MDR tox: 20.6µM*

Results for COc1ccc(C(CCNCc2ccc(OC(C)C)cc2)c2ccccc2OC)cc1 (stereo not given) ?
KB-3-1 tox: inconclusive; HT1080 IDH1KD tx: inconclusive; ATXN viability: 14.1µM*; HT1080-NT tox: inconclusive; KB-V1 MDR tox: 23.1µM*

What do the screens show for `CN(C)c1ccc(-c2n(C)c3ccccc3[n+]2C)cc1`?
KB-3-1 tox: 2.91µM*; ATXN2 expr inh: 6.3%; HT1080 IDH1KD tx: 8.91µM*; ATXN viability: inactive; HT1080-NT tox: 5.62µM*; KB-V1 MDR tox: inactive

How did CN(C)c1ccc(CNC(=O)C2(C)Cc3c(-c4ccc5c(c4)OCO5)ccnc3O2)cc1 (stereo not given) do in these assays?
KB-3-1 tox: 7.31µM*; ATXN2 expr inh: -8.4%; HT1080 IDH1KD tx: inconclusive; ATXN viability: inactive; HT1080-NT tox: inconclusive; KB-V1 MDR tox: 11.6µM*

What do the screens show for `CCCN1CNc2c(c(=O)[nH]c(=S)n2CCc2ccc(OC)cc2)C1`?
HT1080 IDH1KD tx: 18.9%; HT1080-NT tox: -0.2%

How did NC(=O)c1c(NC(=O)CSc2nnc(Cc3ccccc3)n2Cc2ccco2)sc2c1CCC2 do in these assays?
KB-3-1 tox: inactive; ATXN2 expr inh: inconclusive; HT1080 IDH1KD tx: inconclusive; ATXN viability: inactive; HT1080-NT tox: -4.7%; KB-V1 MDR tox: 14.6µM*

What do the screens show for `CCSc1ccc(C(=O)Nc2cccc(C)n2)cc1[N+](=O)[O-]`?
KB-3-1 tox: inconclusive; ATXN2 expr inh: 28.5%; HT1080 IDH1KD tx: -9.3%; ATXN viability: inactive; HT1080-NT tox: -0.5%; KB-V1 MDR tox: inconclusive

Results for CCOC(=O)c1c(NC(=O)c2cc(=O)c3cc(C)cc(C)c3o2)sc(C)c1C ?
KB-3-1 tox: inactive; ATXN2 expr inh: 11.1%; ATXN viability: inactive; KB-V1 MDR tox: inactive

What do the screens show for `COc1ccc(S[C@@H](CCN2CC[C@H](NC(=O)OCc3ccccc3)CCC2=O)c2ccccc2)cc1`?
KB-3-1 tox: 13µM*!; ATXN2 expr inh: -31.6%; HT1080 IDH1KD tx: inconclusive; ATXN viability: inconclusive; HT1080-NT tox: inconclusive; KB-V1 MDR tox: inconclusive

How did Cc1cccc(Cc2c(C)nc3c(C(=O)N4CCN(Cc5ccc6c(c5)OCO6)CC4)cnn3c2C)c1 do in these assays?
KB-3-1 tox: inactive; ATXN2 expr inh: -21.3%; HT1080 IDH1KD tx: -22.9%; ATXN viability: inactive; HT1080-NT tox: inconclusive; KB-V1 MDR tox: inactive

Results for CCC(C)[C@H](NC(=O)NCc1ccc(Cl)cc1)C(=O)O (stereo not given in full) ?
KB-3-1 tox: inactive; HT1080 IDH1KD tx: -6.9%; ATXN viability: inactive; HT1080-NT tox: 2.4%; KB-V1 MDR tox: inconclusive

Results for Cc1cc(C=c2sc3nc4ccccc4n3c2=O)c(C)n1-c1ccccc1 ?
ATXN2 expr inh: 0.243µM*

What do the screens show for `O=c1[nH]c(/C=C/c2ccccc2OC(F)F)nc2c1cnn2-c1ccccc1`?
KB-3-1 tox: inactive; ATXN2 expr inh: -16.3%; HT1080 IDH1KD tx: inconclusive; ATXN viability: inactive; HT1080-NT tox: 18.4µM*; KB-V1 MDR tox: inactive

What do the screens show for `CC(C)C(N)c1csc(Nc2ccc(C(=O)N(C)Cc3ccccc3)cn2)n1` (stereo not given)?
KB-3-1 tox: inactive; ATXN2 expr inh: -30.8%; HT1080 IDH1KD tx: 14.6µM*; ATXN viability: inconclusive; HT1080-NT tox: 14.6µM*; KB-V1 MDR tox: inactive

What do the screens show for `Cc1nn(C(C)(C)C)c(OC(=O)c2ccc3c(c2)OCO3)c1Sc1ccccc1`?
KB-3-1 tox: inactive; ATXN2 expr inh: -16.0%; HT1080 IDH1KD tx: inconclusive; ATXN viability: inactive; HT1080-NT tox: -23.2%; KB-V1 MDR tox: inactive

What do the screens show for `O=C(NCc1cccc(Cl)c1)c1cnc(N2CCCCC2)c2ccccc12`?
KB-3-1 tox: inactive; KB-V1 MDR tox: inactive

How did Cn1nnnc1SCCCNCc1cccc(OCc2ccc(F)cc2)c1 do in these assays?
KB-3-1 tox: inactive; ATXN2 expr inh: -25.3%; ATXN viability: inconclusive; KB-V1 MDR tox: inactive

Results for COc1cccc2c1OC[C@@H](CO)[C@H]2N(C)C(=O)Nc1ccc(Cl)cc1 ?
KB-3-1 tox: inactive; ATXN2 expr inh: -2.2%; HT1080 IDH1KD tx: inconclusive; ATXN viability: inactive; HT1080-NT tox: -8.0%; KB-V1 MDR tox: 14.6µM*

What do the screens show for `Cc1cccc(NC(=O)c2ccc(-n3cnc4cccnc43)cc2)c1C`?
KB-3-1 tox: inconclusive; ATXN2 expr inh: 21.7%; ATXN viability: inactive; KB-V1 MDR tox: inactive

How did COc1ccc(Br)cc1CN(C)CC(=O)NCCc1ccccc1 do in these assays?
KB-3-1 tox: inactive; ATXN2 expr inh: -10.0%; HT1080 IDH1KD tx: -6.4%; ATXN viability: inactive; HT1080-NT tox: -7.1%; KB-V1 MDR tox: inconclusive

What do the screens show for `O=C(Nc1cccc(Cl)c1N1CCCC1)c1ccc([N+](=O)[O-])o1`?
KB-3-1 tox: inconclusive; ATXN2 expr inh: -21.1%; HT1080 IDH1KD tx: 2.2%; ATXN viability: inactive; HT1080-NT tox: -15.9%; KB-V1 MDR tox: inconclusive

How did Cc1ccc2nc(CSc3nnc(Nc4ccccc4F)s3)cc(=O)n2c1 do in these assays?
KB-3-1 tox: inconclusive; ATXN2 expr inh: -6.4%; HT1080 IDH1KD tx: -26.0%; ATXN viability: inactive; HT1080-NT tox: inconclusive; KB-V1 MDR tox: inconclusive

How did CC(=O)c1ccc(Nc2nc(C(N)Cc3ccc(N)cc3)cs2)cc1 (stereo not given) do in these assays?
KB-3-1 tox: inactive; ATXN2 expr inh: -1.7%; HT1080 IDH1KD tx: 0.0%; ATXN viability: inactive; HT1080-NT tox: -7.1%; KB-V1 MDR tox: inactive
